Compound activity: PubChem BioAssay, National Center for Advancing Translational Sciences (NCATS)
Rows were chosen to be rich in hits. Some 10% of all compounds tested hit in one or more screens of this group.
NPR1 antag: blocks ANP-stimulated signaling of human Npr1 receptor; P16066; HEK293 hNpr1 GloSensor cGMP, ANP-stimulated luminescence; Potency, µM (highest dose often 46.3 µM), inactives show top-dose activity change, negative = inhibition, usual class: inhibitors; AID 1347048; actives 1.6% (n = 76,000); calls by dose curve; further: nearly all actives have a fitted effect of over 60% in size
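Compound pre-incubated 30 min at room temperature on GloSensor-loaded HEK293 cells stably carrying hNpr1 and the pGS-40F cGMP biosensor. Stimulation uses hNppA at 0.1 nM final; luminescence is taken at baseline and 20 min post-agonist.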
HEK cytotox: HEK 293 cell cytotoxicity. HEK 293 viability, ATP luminescence (CellTiter-Glo), 48-72 h. Potency, µM (top dose mostly 115 µM), inactives show at the highest dose activity change, negative = cytotoxicity, actives largely listed as inhibitors. actives 6.6% (n = 94,000); further: nearly all actives have a fitted effect of over 60% in size
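Read-out: CellTiter-Glo ATP luminescence. Cells: HEK 293, 250 cells/well. Exposure: 48 or 72 hr, 37 degree Celsius.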
FLuc inh: Photinus pyralis luciferase inhibition; P08659; Potency, µM (top dose mostly 115 µM), actives largely listed as inhibitors; purified P. pyralis luciferase, luminescence, biochemical; actives 2.5% (n = 76,000); further: nearly all actives have a fitted effect of over 65% in size
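Inhibitors were tested against purified firefly luciferase in a biochemical, low-substrate format (both substrates at 10uM) and luminescence measured with a CCD imager.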
GPT2 inhibitor: inhibitors of human GPT2 alanine aminotransferase. Potency, µM (doses to about 57.7 µM), for the others: at the highest dose activity change, negative = inhibition, most hits filed as inhibitors. Recombinant GPT2, coupled pyruvate oxidase/HRP Amplex Red fluorescence. AID 1671188. actives 0.25% (n = 100,000). Q8TD30; further: nearly all actives have a fitted effect of over 60% in size
Target sequence (Q8TD30 whole entry, looked up): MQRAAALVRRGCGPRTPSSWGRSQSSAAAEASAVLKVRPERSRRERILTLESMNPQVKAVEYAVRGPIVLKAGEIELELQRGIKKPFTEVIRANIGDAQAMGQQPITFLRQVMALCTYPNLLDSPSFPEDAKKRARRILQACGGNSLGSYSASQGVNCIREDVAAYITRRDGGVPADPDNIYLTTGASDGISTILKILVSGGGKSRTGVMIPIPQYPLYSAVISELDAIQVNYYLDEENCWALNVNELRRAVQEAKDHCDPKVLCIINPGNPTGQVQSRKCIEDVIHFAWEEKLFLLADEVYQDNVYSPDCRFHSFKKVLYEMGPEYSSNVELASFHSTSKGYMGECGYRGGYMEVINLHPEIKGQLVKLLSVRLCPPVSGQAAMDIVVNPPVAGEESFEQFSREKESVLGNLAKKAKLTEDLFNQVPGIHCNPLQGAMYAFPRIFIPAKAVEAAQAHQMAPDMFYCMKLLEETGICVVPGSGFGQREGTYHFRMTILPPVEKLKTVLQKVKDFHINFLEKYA
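Recombinant GPT2 (10ng/uL) with 250uM a-KG and 2mM L-alanine, 30 min at room temperature, in HEPES pH 7.5 buffer. Pyruvate detected by pyruvate oxidase/HRP/Amplex Red fluorescence after 30 min in the dark; AOA (50uM) as positive control.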
3T3 cytotox: kills NIH 3T3 cells. NIH 3T3 viability, CellTiter-Glo ATP luminescence, 48-72 h. Potency, µM (top dose mostly 96.7 µM), for inactives: top-dose activity change, negative = cytotoxicity, usual class: inhibitors. actives 4.3% (n = 94,000). AID 1345082; further: nearly all actives have a fitted effect of over 55% in size
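ATP-dependent luminescence (CellTiter-Glo) served as the viability signal for NIH 3T3 cells treated with compound for 48 or 72 hr at 37 °C.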
* marks the source's active call; other numbers are inactive results; i = inactive; ? = inconclusive; nt = not tested or not shown; [ ] = another dose, or the depositor's remark. Unless noted, the call rests on the fitted dose curve; in most records, active means well fitted curve in the direction sought with a large enough effect; inconclusive means small, poorly fitted or top-dose-only effect, or another doubt; inactive means no such curve, though single readings can be large; an effect the other way counts as inactive or inconclusive. On the % scale 0 is the no-effect control and ±100 the full control effect; potency means the concentration at half of the fitted maximal effect.

SMILES	NPR1 antag	HEK cytotox	FLuc inh	GPT2 inhibitor	3T3 cytotox
C=CCOc1cccc(-c2nc(C(=O)Nc3ccccc3)cs2)c1	1.0%	?	?	?	?
O=C(O)c1cnc(-c2cc(NCc3ccccn3)nc3[nH]ccc23)c(Cl)c1	-1.4%	-30.8%	39.8µM*	-15.1%	-26.7%
COc1ccc(CCNC(=O)c2ccc3nnc(Cc4ccc(Cl)cc4)n3c2)cc1	nt	?	nt	5.0%	?
Cc1ccc(CNC(=O)Cn2c(-c3ccccc3)nc(C)c(CCO)c2=O)cc1	-7.8%	79.4µM*	i	i	?
O=C(CCc1ccccc1)N1CC(Oc2ccc(-c3nc(-c4ccccc4)no3)cc2)C1	?	?	?	-3.4%	-17.8%
Cn1nc(C2CCCN(C(=O)Nc3ccc4c(c3)OCCO4)C2)n(C2CCCC2)c1=O (centres undefined)	-1.8%	12.1%	31.6µM*	1.4%	2.0%
Cc1c(CN2CCCC(CNC(=O)c3cccc4ccccc34)C2)[nH]c2ccccc12 (centres undefined)	-2.7%	17.8µM*	i	i	20µM*
CC(C)C(=O)N1CCC2(CC1)OC(=O)N(Cc1ncccn1)C2(C)c1ccccc1 (centres undefined)	-0.4%[70.6 µM]	0.4%[172 µM]	i	i	89.1µM*
COc1cc(OC)cc(-c2nn(-c3ccc(C)cc3C)c(OC(C)=O)c2-c2ccc(NC(C)=O)cc2)c1	-18.0%	?	i	12.6µM*	?
O=C(Nc1ccc(Cl)cc1)N1CCN(Cc2ccccc2-c2cccnc2)CC1	nt	?	nt	-10.1%	35.5µM*
Cn1ccc2c(C(=O)NCCC(N)=O)nc(-c3ccccc3C(F)(F)F)cc21	3.6%[70.6 µM]	?	i	-4.1%[88.5 µM]	?
COc1ccccc1CN1CCC2(CC1)OC(=O)N(Cc1ccccc1)C2(C)c1ccccc1 (centres undefined)	-12.2%	50.1µM*	i	-5.6%	?
CCCCn1c(=O)c(C(=O)N2CCN(C(=O)Cc3ccccn3)CC2)nc2cccnc21	nt	i	nt	-3.3%	-21.4%
Cc1cccc(-c2cccc(CN3CCC(NC(=O)c4ccccc4F)CC3)c2)c1	nt	?	nt	0.6%	39.8µM*
O=C(c1cccs1)N1CCc2[nH]nc(-c3cccc(F)c3)c2C1	-13.1%	28.2µM*	i	-4.2%	?
Cc1ccc(C(=O)NCCc2noc(-c3ccncc3)n2)cn1	-0.1%	-12.2%	i	i	-11.9%
COC(=O)C1=C(C)N=C2SC=C(CC(=O)NCC3CCCO3)N2C1c1ccccc1F (centres undefined)	-12.4%	-27.3%	i	0.2%	-21.3%
COC(=O)CNC(=O)c1nc(-c2c(C)cccc2C)c2ccccn12	-0.1%	?	?	i	-21.0%
O=C1NCCCCCN(Cc2cccnc2)[C@@H]2CN(C(=O)c3ccoc3)CC[C@@H]12	-4.2%	i	i	i	2.2%
CNC(=O)c1noc(CN2CCCC(CCc3ccccc3F)C2)n1 (centres undefined)	-4.8%	-25.9%	i	-6.8%	-34.5%
COc1ccc(CCNC(=O)c2ccc3c(c2)N(C)C2CCCN2C3=O)cc1OC (centres undefined)	-13.8%	-12.7%	i	i	-22.2%
NC(=O)c1ccc(NC(=O)c2cc3n(n2)CC(c2ccc(Br)cc2)OC3)cc1 (centres undefined)	?	35.5µM*	i	i	?
CN1[C@H](C(=O)O)C[C@H](C(=O)NCCCO)[C@@H]1c1ccccc1F	7.2%	-0.4%	i	-8.9%	-3.7%
CCN1C(=O)C2CC3(CCN(C(=O)Nc4ccc5c(c4)OCCO5)CC3)CN2C1=O (centres undefined)	0.3%	-16.1%	35.5µM*	-2.0%	-1.6%
O=[S+]([O-])(c1cccc(C(F)(F)F)c1)N1CCN(Cc2ccccc2-c2cccnc2)CC1	nt	?	nt	4.2%	35.5µM*
SMILES	NPR1 antag	HEK cytotox	FLuc inh	GPT2 inhibitor	3T3 cytotox
Cc1noc(-c2ccccc2Cl)c1C(=O)NCCOc1ccccc1	2.7%	?	i	i	?
O=c1ncn(Cc2ccccc2)c2ccc(-c3ccccc3)nc12	-3.7%[70.6 µM]	-17.4%[172 µM]	i	-19.7%[88.5 µM]	?
O=C(NCc1cccnc1)c1ccc(N2CCC(NCCCn3ncc4ccccc43)CC2)cc1	-1.6%	?	i	1.8%	17.8µM*
O=C1COc2ccc(Nc3ccccc3)nc2CN1Cc1ccccc1	-2.8%[70.6 µM]	?	i	-7.2%[88.5 µM]	?
O=C(NCc1cccc(O)c1)c1cc2cc(F)ccc2[nH]1	nt	nt	nt	1.3%	nt
COc1ccc(NC(=O)Cn2c(-c3ccccc3)nc(C)cc2=O)cc1	-25.0%	?	i	1.2%	?
COc1ccc(-n2nc(C3CCN(Cc4ccc(OC(F)(F)F)cc4)CC3)[nH]c2=O)cc1	?	?	i	i	-1.5%
CCCN(C)c1nccnc1OC1CCN(C(=O)c2cccc(OC)c2OC)C1 (centres undefined)	-14.6%	?	31.6µM*	?	?
Cn1ncc2c(C(=O)N3CCC(Cc4ccccc4)CC3)cc(-c3ccccc3C(F)(F)F)nc21	nt	39.8µM*	nt	nt	28.2µM*
CC(C)(C)CC(=O)N1CC[C@H](NC(=O)NC2CCCCC2)[C@H]1C(=O)N[C@H](Cc1c[nH]c2ccccc12)C(N)=O	1.8%	-2.6%	i	-0.2%	-7.8%
COc1ccc(Nc2cc3c(cn2)CN(CCc2ccccc2)CCN3)cc1OC	-5.0%[70.6 µM]	50.1µM*	i	?	25.1µM*
CCN1c2cc(C(=O)Nc3cccc(C)c3)ccc2C(=O)N2CCCCC21 (centres undefined)	-2.2%	31.6µM*	i	i	35.5µM*
N[C@@H]1CCN(Cc2ccccc2OCc2ccc(Cl)cc2)C[C@H]1O	0.0%	22.4µM*	i	i	28.2µM*
COc1ccccc1-c1cccc(CN2CCCC(C(=O)NCc3cccc(C(F)(F)F)c3)C2)c1 (centres undefined)	nt	14.1µM*	nt	i	15.8µM*
O=C1CN(Cc2ccc(-c3ccsc3)cc2)CCN1c1cc(Cl)ncn1	?	35.5µM*	i	-0.4%	?
COc1ccc(Nc2cnc3ccc(-c4ccc(F)cc4)nn23)cn1	3.2%[70.6 µM]	50.1µM*	i	?	35.5µM*
COc1ccc(-c2cnc3[nH]cc(CC(=O)NCc4cnccn4)c3c2)cc1	1.1%[70.6 µM]	?	?	0.6%[88.5 µM]	31.6µM*
O=C(Nc1cccnc1)c1nnn2c1CN(Cc1ccccc1F)C(=O)CC2	0.0%[70.6 µM]	-1.0%[172 µM]	i	1.8%[88.5 µM]	100µM*
Cc1ccc(OCC(=O)N2CC(Oc3ccc(-c4nc(-c5ccccc5)no4)cc3)C2)cc1	1.1%	22.3%	?	i	0.9%
CN(Cc1ccc2nonc2c1)C(=O)C1CCC(=O)N(Cc2ccc(Cl)cc2)C1 (centres undefined)	0.4%	-11.0%	i	-23.9%	?
